The source of these data is PubChem BioAssay AID1739 (National Center for Advancing Translational Sciences (NCATS), 2009).

Records with an inconclusive call do not appear. Where a call stands in place of a potency, no number is given. The source made the active and inactive calls. The call rests on the fitted dose curve; in most records, active means well fitted inhibition curve with a large enough effect; inconclusive means small, poorly fitted or top-dose-only effect; inactive means flat fitted curve, though single readings scatter.

This test can be described thus: Counterscreen Assay for Enhancers of SMN2 Splice Variant Expression: Modulation of SMN1 Expression. Conditions: HEK293 SMN1-luciferase reporter, luminescence, 30-36 h; series mostly up to 22.8 µM. From the text:
NIH Chemical Genomics Center [NCGC] NIH Molecular Libraries Probe Production centers Network [MLPCN] MLPCN Grant: R03 MH084179-01 Assay Submitter (PI): Elliot Androphy NCGC Assay Overview: Spinal muscular atrophy (SMA) is caused by insufficient levels of the survival motor neuron protein SMN. The SMN locus on chromosome 5q13 contains two inverted copies of SMN called SMN1 and SMN2 which are 99% identical at the amino acid level. SMN1 is a fully functional protein and SMN2 skips exon 7 90% of the time. Skipping of exon 7 produces non-functional protein product. 10% of the SMN2 protein includes exon 7 and is fully functional. In the SMA disease state, mutations in the SMN1 locus are the cause of the disease state. Because only 10% of SMN2 is of the fully functional form, it is not sufficient to overcome the deficiency produced by the loss of the SMN1 product. A therapy that either increase the amount of SMN2 product made or to increase the inclusion of exon 7 has been proposed for the treatment of SMA. We have designed an assay to identify small molecules that can increase the amount of functional SMN2 product by appending a luciferase reporter gene after the native SMN2 gene, such that inclusion of exon 7 in the expressed product places the luciferase sequence in frame, thus generating functional luciferase enzyme. As a counterscreen for nonspecific modulators of expression, we have run compounds through a similar assay that measures expression of an SMN1-luciferase chimera.
NCGC Assay Protocol Summary: This screen utilizes a luciferase reporter gene assay, combining the promoter with the major portion of the native SMN1 cDNA (exons 1 -7, intron 8 , exon 8 fused to luciferase) stably expressed in HEK293 cells. Compounds that increase luciferase signal presumably enhance expression of the functional SMN1 splice variant. Passaging media contained DMEM w/ glutamax (+phenol red) 10% FCS, 1x pen/strep, 200 ug/ml hygro, 1x sodium pyruvate. Assay media contained DMEM w/ glutamax (-phenol red) 10% FCS, 1x pen strep, 1x pyruvate Sequence, Parameter, Value, Description (1) Cells, 5 uL, 2000 cells/well, 1536 TC treated White solid bottom plate (2) Time, 10-12 hours, 37C 5% CO2 (3) Compound, 23 nl, MLSMR Library (4) Control Compound, 23 nL, Sodium butyrate st 4.5mM (final) conc (5) Time, 30-36 hours, 37C 5% CO2 (6) Reagent, 3 ul, One Glo (TM) from Promega (7) Time, 5-15 minutes, Room temp (8) Detector, Viewlux: luminescent read, 60 second integration, high speed 2x binning Keywords: Spinal muscular atrophy, SMA, SMN2, high throughput screening, MLSMR, MLPCN, NIH Roadmap, qHTS and NCGC
In the case of `O=C(NCc1cccs1)C(=O)NCC1OCCCN1S(=O)(=O)c1ccccc1` (stereo not given), the Potency entry was “inactive”.
As to `OCCCNc1nc(-c2ccc(Cl)cc2)nnc1-c1ccccc1`, the Potency result was “inactive”.
With `Cn1cnc2c(NCc3ccco3)ncnc21`, the Potency result is “inactive”.
In the case of `COc1nc(-c2ccccc2)nnc1-c1ccccc1` it was “inactive”; in that of `Cc1ccc(-c2nnc(-c3ccccc3)c(N3CCOCC3)n2)cc1`, “inactive”.
Next, `Brc1nc2ncnc(NCc3ccco3)c2[nH]1`: “inactive”; `CN(C)CCCN(C(=O)c1cccs1)c1nc(-c2ccccc2)cs1`: “inactive”.
Next, `CC1CN(c2nc(-c3ccc(Br)cc3)nnc2-c2ccccc2)CC(C)N1` (stereo not given): “inactive”.
On to `CC(C)Nc1nc(-c2ccccc2)nnc1-c1ccccc1`, for which the Potency entry is “inactive”.
Next, `OCCCNc1nc(-c2ccc(Br)cc2)nnc1-c1ccc(Cl)cc1`: “inactive”; `O=S(=O)(NC1CCCc2ccccc21)c1cnc[nH]1` (stereo not given): “inactive”; `Cn1c(C(=O)NCc2cccs2)cc2oc3ccccc3c21`: 3.16 µM (active).
In the case of `COc1ccc(CNC(=O)c2ccc(C(C)C)cc2)cc1` it was “inactive”; in that of `CCCSc1nnc(Sc2nnnn2-c2ccccc2)s1`, 7.08 µM (active).
In the case of `FC(F)(F)c1cccc(-c2nnc(-c3ccccc3)c(N3CCOCC3)n2)c1` it was “inactive”; in that of `Clc1nc(NCC2CCCO2)c2[nH]cnc2n1` (stereo not given), “inactive”; in that of `CCC1=Nc2ccccc2-c2nnc(SC)nc2O1`, “inactive”.
Regarding `Clc1ccc(-c2nnc(-c3ccc(Br)cc3)c(N3CCSCC3)n2)cc1`, the Potency result is “inactive”.
In the case of `O=C(Cc1c(F)cccc1Cl)N1CCN(C(=O)c2ccco2)CC1` it was “inactive”.
In the case of `O=c1[nH]c(=O)n(C2CCCO2)cc1Br` (stereo not given) it was “inactive”; in that of `CCOC(=O)c1c(-c2cccc(C)c2)csc1NC(=O)c1c(-c2ccccc2)noc1C`, 0.355 µM (active).
In the case of `CCCCOC(C)n1cc(F)c(=O)[nH]c1=O` (stereo not given) it was “inactive”; in that of `Cc1[nH]c2ccccc2c1-c1nc(-c2ccc(Cl)cc2)nnc1-c1ccccc1`, “inactive”.
Consider `COCCCN1C(=O)C(=O)/C(=C(/O)c2ccc3c(c2)CC(C)O3)C1c1cccnc1` (stereo not given), for which the Potency result was “inactive”.
Next, `c1coc(CNc2ncnc3nc[nH]c23)c1`: “inactive”.
In the case of `O=c1cc(N2CCN(c3cccc(Cl)c3)CC2)[nH]c(=O)n1C1CCCCC1` it was “inactive”.
In the case of `Nn1c(SCC(=O)NCCC2=CCCCC2)nnc1C1CCCCC1` it was “inactive”; in that of `NC(=O)N1c2ccccc2C=Cc2ccccc21`, “inactive”.
For the molecule `O=C(NCCCNCCCNC(=O)c1ccccn1)c1ccccn1`, the Potency result is “inactive”.
With `Fc1ccc(Oc2nc(-c3ccccc3)nnc2C(F)(F)F)cc1`, the Potency result is “inactive”.
In the case of `COc1nc(-c2ccc(Cl)cc2)nnc1C` it was “inactive”; in that of `Cc1ccc(C(=O)Cn2c3c(sc2=N)CCCC3)cc1`, 7.94 µM (active); in that of `Clc1ccc(-c2nnc(-c3ccccc3)nc2-c2c[nH]c3ccccc23)cc1`, “inactive”.
In the case of `O=[N+]([O-])c1ccc(-c2nnc(-c3ccccc3)c(N3CCOCC3)n2)cc1` it was “inactive”; in that of `CN(Cc1ccccc1)Cc1c(F)cccc1F`, “inactive”; in that of `Clc1ccc(-c2nnc(-c3ccccc3)c(N3CCSCC3)n2)cc1`, “inactive”.
In the case of `CC(/C=C/C(=O)NO)=C\[C@@H](C)C(=O)c1ccc(N(C)C)cc1` it was 7.94 µM (active); in that of `Cc1nnc(-c2ccccc2)[nH]c1=O`, “inactive”.
As to `O=C(Nc1ccc([N+](=O)[O-])cc1Cl)c1cc(Cl)ccc1O`, the Potency is 0.708 µM (active).
Regarding `O=C(O)c1cccc(COc2ccc(CO)cc2Cl)c1`, the Potency was 3.16 µM (active).
